Reference: PubChem BioAssay (EPA / NIEHS)
Active and inactive are the calls of the source. The calls were made as follows: active = hit-call score of the fitted dose curve at least 0.9, where 1 is the maximum; inactive = score below 0.9.

Columns and labels:
Conditions in all cases: mRNA level, 48 h; actives raise or lower the signal
CYP2C9 (gene 1559) = assay: LTEA_HepaRG_CYP2C9: Life Technologies and Expression Analysis (LTEA) Assay for CYP2C9 using HepaRG (AID 2283484)
Procedure, shortened: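 CYP2C9 transcript level, quantified by TaqMan qRT-PCR against three housekeeping genes, was fitted bidirectionally relative to 0.5% DMSO. HepaRG cultures were treated 48 h, in duplicate, at eight half-log concentrations topping at 100 uM.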

CYP2E1 (gene 1571) = assay: LTEA_HepaRG_CYP2E1: Life Technologies and Expression Analysis (LTEA) Assay for CYP2E1 using HepaRG (AID 2283485)
Procedure, shortened: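 CYP2E1 transcript measured by Fluidigm qRT-PCR against three housekeeping genes in human HepaRG cells treated 48 h (top 100 uM, half-log steps, 0.5% DMSO vehicle). Gain or loss fitted relative to DMSO baseline.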

CYP4A11 (gene 1579) = assay: LTEA_HepaRG_CYP4A11: Life Technologies and Expression Analysis (LTEA) Assay for CYP4A11 using HepaRG (AID 2283486)
Procedure, shortened: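 Human hepatic HepaRG cultures receive duplicate 48 h exposures across a concentration-response series topping at 100 uM. Expression changes in CYP4A11 are measured by qRT-PCR relative to DMSO controls.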

[1] = read-out: Cytochrome P450 3A4 (Homo sapiens) (UniProt P08684); assay: LTEA_HepaRG_CYP3A4: Life Technologies and Expression Analysis (LTEA) Assay for CYP3A4 using HepaRG (AID 2283487)
Procedure, shortened: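 HepaRG, 48 h exposure, 8-pt CRC from 100 uM (half-log), 0.5% DMSO, duplicates; serum-free induction medium. Readout: CYP3A4 mRNA, qRT-PCR, ACTB/GAPDH/POLR2A normalization. Bidirectional fit vs DMSO.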

[2] = read-out: DNA damage-inducible transcript 3 (DDIT3), DDIT3 (gene 1649); assay: LTEA_HepaRG_DDIT3: Life Technologies and Expression Analysis (LTEA) Assay for DNA damage-inducible transcript 3 (DDIT3) using HepaRG (AID 2283488)
Procedure, shortened: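 DDIT3 transcript was quantified by qRT-PCR with ACTB/GAPDH/POLR2A normalization after 48 h chemical treatment of differentiated HepaRG cells in 0.5% DMSO. Dosing was eight-point, half-log, top 100 uM, duplicate wells. Curves fitted bidirectionally versus DMSO.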

[3] = read-out: Pro-epidermal growth factor (Homo sapiens) (UniProt P01133); assay: LTEA_HepaRG_EGF: Life Technologies and Expression Analysis (LTEA) Assay for Epidermal growth factor (EGF) using HepaRG (AID 2283489)
Procedure, shortened: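 Concentration-response mRNA assay: HepaRG cells dosed 48 h (max 100 uM, 0.5% DMSO), EGF measured by qRT-PCR and normalized to ACTB/GAPDH/POLR2A.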

[4] = read-out: Ezrin (EZR), EZR (gene 7430); assay: LTEA_HepaRG_EZR: Life Technologies and Expression Analysis (LTEA) Assay for Ezrin (EZR) using HepaRG (AID 2283491)
Procedure, shortened: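 Read-out is EZR transcript level by qRT-PCR, normalized to three housekeeping genes and fitted bidirectionally against the DMSO control. Human HepaRG cells received test chemicals for 48 h at eight half-log concentrations up to 100 uM in 0.5% DMSO.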

[5] = read-out: Cytochrome P450 3A7 (Homo sapiens) (UniProt P24462); assay: LTEA_HepaRG_CYP3A7: Life Technologies and Expression Analysis (LTEA) Assay for CYP3A7 using HepaRG (AID 2283492)
Procedure, shortened: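 qRT-PCR of CYP3A7 in HepaRG lysates after 48 h treatment; concentration-response (8 points, max 100 uM) analysed bidirectionally relative to 0.5% DMSO controls.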

[6] = read-out: Early growth response protein 1 (EGR1) transcription factor, EGR1 (gene 1958); assay: LTEA_HepaRG_EGR1: Life Technologies and Expression Analysis (LTEA) Assay for Early growth response protein 1 (EGR1) transcription factor using HepaRG (AID 2283490)
Procedure, shortened: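 EGR1 transcript levels quantified by qRT-PCR (Fluidigm arrays) against three housekeeping genes after 48 h chemical exposure of HepaRG cells. Eight-point half-log series topping at 100 uM, 0.5% DMSO vehicle, analyzed for gain or loss.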

CYP3A5 (gene 1577) = assay: LTEA_HepaRG_CYP3A5: Life Technologies and Expression Analysis (LTEA) Assay for CYP3A5 using HepaRG (AID 2283493)
Procedure, shortened: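 mRNA levels were quantified by qRT-PCR on Fluidigm arrays and normalized to three housekeeping genes. Differentiated HepaRG cells received 48 h exposure (top 100 uM, half-log steps, 0.5% DMSO vehicle, duplicate); bidirectional fitting versus DMSO.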

Measured: AC50

Chain of Cytochrome P450 3A7 (Homo sapiens) (P24462 whole entry, looked up): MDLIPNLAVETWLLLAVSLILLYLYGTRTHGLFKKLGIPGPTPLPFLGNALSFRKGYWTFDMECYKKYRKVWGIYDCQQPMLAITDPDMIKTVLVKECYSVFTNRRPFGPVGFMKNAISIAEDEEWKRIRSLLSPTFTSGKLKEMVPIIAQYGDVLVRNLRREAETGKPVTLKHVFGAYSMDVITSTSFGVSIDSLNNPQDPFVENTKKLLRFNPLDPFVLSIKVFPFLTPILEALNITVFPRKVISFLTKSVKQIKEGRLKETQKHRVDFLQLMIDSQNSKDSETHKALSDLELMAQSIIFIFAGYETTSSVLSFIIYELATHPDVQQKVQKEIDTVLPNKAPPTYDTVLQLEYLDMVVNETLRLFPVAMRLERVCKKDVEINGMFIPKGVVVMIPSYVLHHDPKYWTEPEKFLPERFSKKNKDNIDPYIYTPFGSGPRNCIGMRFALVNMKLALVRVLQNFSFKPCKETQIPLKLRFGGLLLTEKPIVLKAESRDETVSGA
Chain of Cytochrome P450 3A4 (Homo sapiens) (P08684 whole entry, looked up): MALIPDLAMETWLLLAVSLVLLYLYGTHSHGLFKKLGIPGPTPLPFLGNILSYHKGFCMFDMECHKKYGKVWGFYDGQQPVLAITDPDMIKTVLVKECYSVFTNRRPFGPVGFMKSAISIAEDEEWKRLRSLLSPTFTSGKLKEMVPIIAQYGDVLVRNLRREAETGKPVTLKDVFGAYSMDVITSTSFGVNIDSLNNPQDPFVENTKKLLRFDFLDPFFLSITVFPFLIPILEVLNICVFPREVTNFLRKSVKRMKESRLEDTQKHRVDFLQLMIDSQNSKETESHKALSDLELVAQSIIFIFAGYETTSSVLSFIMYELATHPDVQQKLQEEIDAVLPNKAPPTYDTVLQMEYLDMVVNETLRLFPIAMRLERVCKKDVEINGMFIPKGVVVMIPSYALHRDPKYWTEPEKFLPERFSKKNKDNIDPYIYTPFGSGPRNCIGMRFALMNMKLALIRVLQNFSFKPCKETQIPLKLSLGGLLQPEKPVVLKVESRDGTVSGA

NC(=O)NN=Cc1ccc([N+](=O)[O-])o1
active: CYP2E1 (gene 1571) 19 µM | [3] 50 µM
not listed: [6] | CYP3A5 (gene 1577)
inactive: all other assays above

CCCCCCCCCCCCCCCCOS(=O)(=O)O
active: CYP2E1 (gene 1571) 38.5 µM
not listed: [4] | CYP3A5 (gene 1577)
inactive: all other assays above

c1ccc2c(c1)-c1cccc3c1c-2cc1ccccc13
inactive: [3]
active: CYP2C9 (gene 1559) 18.1 µM | CYP2E1 (gene 1571) 14.7 µM | CYP4A11 (gene 1579) 26.1 µM | [1] 7.02 µM | [2] 7.35 µM | [6] 0.404 µM | [5] 13 µM

CC(=O)c1ccccc1
not listed: CYP3A5 (gene 1577)
inactive: all other assays above

CC(C)CCCCCCOC(=O)C1CCCCC1C(=O)OCCCCCCC(C)C (stereo not drawn)
not listed: [6]
inactive: all other assays above

CCc1cccc(CC)c1N
not listed: [4] | CYP3A5 (gene 1577)
inactive: all other assays above

CCc1ccc(O)c(C(C)(C)C)c1
not listed: [4] | CYP3A5 (gene 1577)
inactive: all other assays above

C[C@@H](Oc1ccc(CNC(=O)c2cccnc2Oc2ccc3c(c2)OCO3)c(F)c1)C(=O)O
active: CYP4A11 (gene 1579) 28.5 µM
not listed: CYP3A5 (gene 1577)
inactive: all other assays above

O=c1[nH]cnc2c1ncn2[C@H]1CC[C@@H](CO)O1
not listed: [6] | CYP3A5 (gene 1577)
inactive: all other assays above

CNC(C)=O
not listed: CYP3A5 (gene 1577)
inactive: all other assays above

CCCCC(CC)C(=O)OCCOCCOCCOC(=O)C(CC)CCCC (stereo not drawn)
active: CYP4A11 (gene 1579) 50 µM
not listed: [4] | CYP3A5 (gene 1577)
inactive: all other assays above

CCCCCCCC/C=C\CCCCCCCC(=O)OC[C@@H](O)[C@H]1OC[C@H](O)[C@H]1O
not listed: CYP3A5 (gene 1577)
inactive: all other assays above

C=CN1CCCC1=O
not listed: [4]
inactive: all other assays above

Cc1nccn1-c1ccc(Sc2cccc(C3(C(N)=O)CCOCC3)c2)cc1
active: CYP2C9 (gene 1559) 12.2 µM | CYP2E1 (gene 1571) 6.52 µM | CYP4A11 (gene 1579) 4.94 µM | [1] 13.4 µM | [2] 4.47 µM | [3] 32.8 µM | [5] 10.4 µM | CYP3A5 (gene 1577) 19.5 µM
inactive: [4]

COCc1nnc(-c2ccc[n+]([O-])c2)n1-c1c(Cl)c(Cl)cc2[nH]c(=O)c(=O)[nH]c12
not listed: [6] | CYP3A5 (gene 1577)
inactive: all other assays above

CCCCCCOC(=O)CC(CC(=O)OCCCCCC)(OC(=O)CCC)C(=O)OCCCCCC
active: [1] 17.7 µM
not listed: [6] | CYP3A5 (gene 1577)
inactive: all other assays above

CCCOc1ccc(S(=O)(=O)N2CCN(CC)CC2)cc1-c1nc2c(CC)n(Cc3ccccn3)nc2c(=O)[nH]1
active: CYP2E1 (gene 1571) 4.54 µM | CYP4A11 (gene 1579) 30.9 µM | [1] 2.11 µM | [2] 69.6 µM | [5] 1.22 µM
inactive: CYP2C9 (gene 1559) | [3] | [6]

OC[C@H]1O[C@@](CO)(O[C@H]2O[C@H](CO)[C@@H](O)[C@H](O)[C@H]2O)[C@@H](O)[C@@H]1O
not listed: [4]
inactive: all other assays above

CC[C@H](C)C(=O)O[C@H]1C[C@H](O)C=C2C=C[C@H](C)[C@H](CC[C@@H](O)C[C@@H](O)CC(=O)O)[C@H]21
active: CYP2E1 (gene 1571) 50 µM
not listed: [4]
inactive: all other assays above

Cc1nc(-c2ccccn2)ncc1C(=O)Nn1cc(C)c2cc(F)ccc21
active: CYP2C9 (gene 1559) 75.6 µM | CYP2E1 (gene 1571) 24.3 µM | CYP4A11 (gene 1579) 59.4 µM | [1] 1.57 µM | [5] 0.945 µM
inactive: [2] | [3] | [6] | [4]

O=C(O)c1cccc(C[C@@H]2COc3ccc(OCc4nc5cc(F)ccc5s4)cc3[C@@H]2O)c1
active: CYP2C9 (gene 1559) 81.6 µM | CYP2E1 (gene 1571) 71.7 µM | CYP4A11 (gene 1579) 85.9 µM | [1] 78.2 µM | [5] 82.2 µM
inactive: all other assays above

O=S(=O)(O)c1ccc(N=Nc2c(O)ccc3cc(S(=O)(=O)O)ccc23)cc1
not listed: [4]
inactive: all other assays above

Nc1ccn([C@@H]2O[C@H](CO)[C@@H](O)[C@@H]2O)c(=O)n1
inactive: all assays above

CCCCN1C(=O)[C@@H]([C@H](O)C2CCCCC2)NC(=O)C12CCN(Cc1ccc(Oc3ccc(C(=O)O)cc3)cc1)CC2
active: CYP2C9 (gene 1559) 1.7 µM | CYP2E1 (gene 1571) 3.86 µM | CYP4A11 (gene 1579) 2.41 µM | [1] 1.82 µM | [2] 3.66 µM | [3] 9.39 µM | [5] 2.38 µM
inactive: [6] | [4]

CCN(CC)C(=S)SSC(=S)N(CC)CC
not listed: CYP3A5 (gene 1577)
inactive: all other assays above

OCCNCCO
active: CYP2C9 (gene 1559) 50 µM | CYP2E1 (gene 1571) 45 µM
not listed: [6] | CYP3A5 (gene 1577)
inactive: all other assays above

OCc1ccccc1
not listed: [4] | CYP3A5 (gene 1577)
inactive: all other assays above

CCOC(N)=O
not listed: [6]
inactive: all other assays above

CCn1nc(C)c2c1C(=O)NCC(c1ccc(O)cc1)=N2
active: CYP4A11 (gene 1579) 27.9 µM | [1] 29.9 µM | [5] 34.1 µM
not listed: [4] | CYP3A5 (gene 1577)
inactive: all other assays above

CC(C)c1nnc2ccc(-c3ocnc3-c3cc(F)ccc3F)cn12
active: CYP2C9 (gene 1559) 71.7 µM | CYP2E1 (gene 1571) 22.2 µM | CYP4A11 (gene 1579) 33.6 µM | [1] 1.42 µM | [2] 80.1 µM | [6] 12.3 µM | [5] 81.6 µM
inactive: [3] | CYP3A5 (gene 1577)

CCCCOC(=O)c1ccccc1
not listed: CYP3A5 (gene 1577)
inactive: all other assays above
